Data published in the supplement of paper PMC7184167.
Counter-ions that a name gives are not always drawn.

tested on: replication-induced senescent mouse newborn dermal fibroblasts (NBF); assay: relative cell viability of senescent cells (fraction); higher = less killing of senescent cells; details: 1 µM; 3 days
Experimental: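 Replication-induced senescent newborn mouse skin fibroblasts (NBFs) in 24-well plates were treated with a Selleck FDA-approved drug library at 1 µM for 3 days.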

Row | SMILES | relative cell viability
1 | CO[C@H]1C[C@@H]2CC[C@@H](C)[C@@](O)(O2)C(=O)C(=O)N2CCCC[C@H]2C(=O)O[C@H]([C@H](C)C[C@@H]2CC[C@@H](O)[C@H](OC)C2)CC(=O)[C@H](C)/C=C(\C)[C@@H](O)[C@@H](OC)C(=O)[C@H](C)C[C@H](C)/C=C/C=C/C=C/1C [Rapamycin (Sirolimus)] | 0.735
2 | CO[C@H]1/C=C/O[C@@]2(C)Oc3c(C)c(O)c4c(O)c(c(/C=N/N5CCN(C)CC5)c(O)c4c3C2=O)NC(=O)/C(C)=C\C=C\[C@H](C)[C@H](O)[C@@H](C)[C@@H](O)[C@@H](C)[C@H](OC(C)=O)[C@@H]1C [Rifampin] | 1.11
3 | Cc1cn([C@H]2C=C[C@@H](CO)O2)c(=O)[nH]c1=O [Stavudine (d4T)] | 0.893
4 | NC(=O)NO [Hydroxyurea] | 0.967
5 | Cc1[nH]c2ccccc2c1CCNCc1ccc(/C=C/C(=O)NO)cc1 [Panobinostat (LBH589)] | 1.08
6 | CC(C)c1nc(CN(C)C(=O)N[C@H](C(=O)N[C@@H](Cc2ccccc2)C[C@H](O)[C@H](Cc2ccccc2)NC(=O)OCc2cncs2)C(C)C)cs1 [Ritonavir] | 1.15
7 | CC(C)NCC(O)COc1ccc(COCCOC(C)C)cc1 (stereo not given) [Bisoprolol fumarate] | 0.929
8 | Cc1ccc(C(=O)N(CCCN)[C@@H](c2nc3cc(Cl)ccc3c(=O)n2Cc2ccccc2)C(C)C)cc1 | 1.13
9 | COC(=O)[C@H](c1ccccc1Cl)N1CCc2sccc2C1 [Clopidogrel] | 0.983
10 | Cc1nc2n(c(=O)c1CCN1CCC(c3noc4cc(F)ccc34)CC1)CCCC2 [Risperidone] | 0.76
